# Bioassay records: PubChem BioAssay, several laboratories
# Compounds with a hit are over-represented: about 1.6% of the library has one in this group of screens.
# PG9 binder: binders of HIV-1 gp120 antibody PG9, primary screen, biochemical, TR-FRET. inhibition, % at 6.7 µM. 0.43% of 360,000 active. TR-FRET gp120-PG9 antibody binding. AID 624416, 2012; in the data active = inhibition above about 8.5%
# Rev-erbA mod: modulators of Rev-erb alpha DNA binding, primary screen, biochemical, FITC-DNA, fluorescence polarization, uHTS; Rev-erbα–FITC-DNA binding, 90 min; activity, % at 10 µM; 0.79% of 370,000 active;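 active = activity above about 14%, limit read from the data; passing the limit was not always enough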
# V-ATPase pH: regulators of yeast V-ATPase proton pumping, primary screen, pHLuorin cytosolic pH fluorescence. S. cerevisiae. response, % at 10 µM. 0.37% of 350,000 active; in the data active = response mostly above about 7.3%, no sharp cut-off; inactive = mostly below about 5.4%; note: actives read high
# GC-B act: human GC-B receptor activators, primary screen, HEK293 GC-B cells, cGMP TR-FRET, EC30 CNP; activation, % at 10 µM; 0.11% of 370,000 active; 0% at EC30 CNP, 100% saturating CNP;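 active = activation at 10 µM reaching about 35% in either raw or pattern-adjusted values, limit read from the data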
# GC-A act: GC-A stimulated cGMP production enhancers – HEK293 GC-A cells, cGMP TR-FRET, EC30 ANP, primary screen | activation, % at 10 µM | Atrial natriuretic peptide receptor 1 (Homo sapiens), P16066 | 0% at EC30 ANP, 100% saturating ANP | 0.14% of 370,000 active; in the data active = activation above about 40%
# PG9 bind confirm: binders of anti-gp120 antibody PG9, confirmation, biochemical, TR-FRET; shares compounds with PG9 binder; TR-FRET PG9 antibody binding; inhibition, % at 6.7 µM; 90% of 1,500 active; in the data active = inhibition above about 9%
# PGV04 Ab binding: binders of control antibody PGV04, counter-screen for PG9 antibody binder project, biochemical, TR-FRET, distinct HIV envelope site | TR-FRET PGV04 antibody-gp120 binding | 95% of 1,500 active | shares compounds with PG9 binder | inhibition, % at 6.7 µM; in the data active = inhibition above about 9.5%
# PG9 bind DR: small-molecule binders of antibody PG9, dose response, biochemical, TR-FRET, HIV-1 gp120 antibody; 95 tested, under 10 active; TR-FRET PG9 antibody-gp120 binding inhibition; shares compounds with PG9 binder; IC50, µM; AID 651848, 2012; in the data active = IC50 below about 10 µM
# PGV04 DR counter: binders of control antibody PGV04, dose response, counter-screen for PG9 antibody binder project, biochemical, TR-FRET, distinct HIV envelope site; shares compounds with PG9 binder; TR-FRET binding to control antibody PGV04; IC50, µM; 20% of 95 active
# PG126 DR counter: binders of control antibody PG126, dose response, counter-screen for PG9 antibody binder project, biochemical, TR-FRET, distinct HIV envelope site; 20% of 95 active; shares compounds with PG9 binder; IC50, µM; TR-FRET binding to antibody PG126, counterscreen
# NR1D1 mod conf: modulators of Rev-erb alpha DNA binding, confirmation, biochemical, FITC-DNA, fluorescence polarization, single point; shares compounds with Rev-erbA mod; 90 min; activation, % at 25 µM; 61% of 3,000 active;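 active = activation at or above a set limit, or at least 3 SD above the negative control mean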
# RORg counter: modulation of RORgamma DNA binding, dose response, counter-screen for Rev-erb alpha modulator project, biochemical, fluorescence polarization, FITC-DNA; shares compounds with Rev-erbA mod; 8% of 910 active; IC50, µM; purified RORgamma protein-FITC-DNA binding;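 active = Compounds whose fitted half-maximal concentration for disrupting protein-DNA binding is below 10 micromolar; the record names Rev-erb in its text, so the target is in doubt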
# Numbers stand for hits; 0 = inactive; - = not tested or not shown. Cut-off read from the data, not from the text of the source, unless noted: active = IC50 below about 9 µM; inactive = the rest.
SMILES,PG9 binder,Rev-erbA mod,V-ATPase pH,GC-B act,GC-A act,PG9 bind confirm,PGV04 Ab binding,NR1D1 mod conf,others
N#Cc1cc2cc3c(cc2nc1SCC(=O)N1CCCC1)OCCO3,-,-,0,-,-,-,-,-,
CCOc1ccc2nc(SCC(=O)NNC(=O)c3ccco3)c(C)cc2c1,0,0,0,0,0,-,-,-,
CCCOc1ccc2cc(C(=O)NCc3ccccc3)c(=O)oc2c1,11,70,0,0,0,38,56,29,
O=C(OCC(=O)N1CCCc2ccccc21)c1cccc(C(F)(F)F)c1,0,0,0,0,0,-,-,-,
O=S(=O)(c1ccc(F)cc1)N1CCN(CC(O)COCc2ccccc2)CC1 (stereo unspecified),0,0,0,0,0,-,-,-,
O=C(CCN1C(=O)c2cccc3cccc(c23)C1=O)Nc1ccon1,12,43,0,0,0,17,36,30,
Nc1c(S(=O)(=O)c2cccc(Cl)c2)c2nc3ccccc3nc2n1CCN1CCOCC1,11,32,0,0,0,0,0,0,
Cc1ccc(CNC(=O)CS(=O)(=O)Cc2nc(-c3ccc(C)cc3)oc2C)cc1,28,28,0,0,0,20,53,0,
CSc1nnc(N2C(=O)C(O)=C(C(=O)c3ccco3)C2c2ccc(F)cc2)s1 (stereo unspecified),0,0,0,0,0,-,-,-,
N=C1C(c2nc3ccccc3s2)=C(O)CN1NC(=O)c1c[nH]c2ccccc12,12,32,0,0,0,22,39,51,RORg counter=0
CC(=O)c1cccc(NC(=O)c2cc(-c3cccs3)on2)c1,24,33,0,0,0,29,47,0,
Cc1ccc(OCC(=O)Nc2ccc(S(=O)(=O)Nc3ccccn3)cc2)cc1C,50,29,0,0,0,41,45,22,
COc1ccc(-c2c(C#N)c(N)nc(Sc3ccc(Cl)cc3)c2C#N)cc1,31,83,0,0,0,97,95,48,PG9 bind DR=8.5;PGV04 DR counter=4.4;PG126 DR counter=4.9;RORg counter=0
CN(CCO)c1cccc2c1S(=O)(=O)N(Cc1cn(Cc3ccc(Cl)cc3)nn1)Cc1ccccc1O2,-,0,-,0,0,-,-,-,
Cc1cccc(NC(=O)c2ccccc2O)c1C,0,0,0,0,0,-,-,-,
COC(=O)c1c(NC(=O)CN2C(=O)NC3(CCc4ccccc4C3)C2=O)sc2c1CCCCC2 (stereo unspecified),15,30,0,0,0,22,34,26,
CCOC(=O)CSc1nc(N)c(C#N)c(-c2ccc(OC)cc2)c1C#N,63,76,0,0,0,68,23,55,PG9 bind DR=7.6;PGV04 DR counter=6.1;PG126 DR counter=7
CN(Cc1ccccc1)C(=O)OCc1cn(Cc2ccc(F)c(F)c2)nn1,-,0,-,0,0,-,-,-,
